# PubChem BioAssay AID1304 (The Scripps Research Institute Molecular Screening Center, 2008)
# Hit rate of the full screen: of about 220,000 compounds, about 800 (0.36%) were called active. The sample holds actives, similar compounds and a random draw of the others, so the mix is not that of the screen. Unmarked numbers belong to inactive results. No stated cut-off is given here; in the data, active means activation above about 33% (passing the limit was not always enough); inactive means the rest.
# Molecular target: Neuropeptide Y receptor type 1 (Homo sapiens) (UniProt P25929)
# Sequence (P25929 whole entry, looked up): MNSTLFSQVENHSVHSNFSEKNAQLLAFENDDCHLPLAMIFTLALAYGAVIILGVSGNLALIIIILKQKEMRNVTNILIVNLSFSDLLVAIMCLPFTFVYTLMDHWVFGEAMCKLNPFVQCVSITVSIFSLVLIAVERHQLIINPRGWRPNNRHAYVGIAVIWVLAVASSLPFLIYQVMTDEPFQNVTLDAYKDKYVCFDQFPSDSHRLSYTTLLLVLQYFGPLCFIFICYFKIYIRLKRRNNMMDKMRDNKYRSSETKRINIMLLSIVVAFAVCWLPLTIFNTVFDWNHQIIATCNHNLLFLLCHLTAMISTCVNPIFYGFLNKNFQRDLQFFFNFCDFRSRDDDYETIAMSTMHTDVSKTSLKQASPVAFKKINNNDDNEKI
# Test: activation enhancers of human NPY-Y1 – cell-based, primary screen (AID 1304);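 further: cells stimulated with NPY at EC10 then isoproterenol at EC100; 0% = low agonist plus stimulus and 100% = saturating agonist plus stimulus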
# Conditions: NPY-Y1 expressing cells, potentiator/agonist activation; at 3.6 µM; hits give high values
row,Compound,activation
1,O=C(Nc1ccccc1)C1CC(=O)n2c(nc3ccccc32)N1 (stereo not drawn),16.2%
2,COc1cccc(CNC(=O)CCC2CCCN(Cc3ccc(OC(F)F)cc3)C2)c1 (stereo not drawn),4.57%
3,CN(c1ccccc1)S(=O)(=O)c1ccc(Cl)c(C(=O)OCC(=O)NCc2ccco2)c1,16.8%
4,CCOC(=O)c1cccc(NC(=O)CN(c2ccc(C)cc2)S(=O)(=O)c2c(C)noc2C)c1,18.8%
5,CCCCCCCCc1c(O)nc(-n2[nH]c(C)c(CCO)c2=O)[nH]c1=O,11.5%
6,CN(C)NC(=O)C(NC(=O)c1ccc(N)cc1)C12CC3CC(CC(C3)C1)C2 (stereo not drawn),5.39%
7,O=C(Nc1cccc(S(=O)(=O)Nc2ccc(Cl)cc2)c1)c1ccc2c(c1)OCCO2,43.8% (active)
8,C[C@@H]1NC(=O)c2cc([N+](=O)[O-])cc(F)c2NCCC[C@@H](C(N)=O)NC(=O)[C@H](CC(N)=O)NC1=O,3.2%
9,C=CCOc1ccc(/C=C2\SC(=S)N(CCC(=O)O)C2=O)cc1,6.81%
10,C#CCOCCOCCOCCNc1nc(N2CCN(C(=O)C(Cc3ccc(O)cc3)n3cc(C(N)CC(C)C)nn3)CC2)nc(N2CCN(C(=O)C(Cc3ccc(O)cc3)n3cc(C(N)C(C)CC)nn3)CC2)n1 (stereo not drawn),11.7%
11,COc1ccccc1OCCNC(=O)c1cc([N+](=O)[O-])cc([N+](=O)[O-])c1,1.67%
12,OCC1(CCc2ccccc2)CCN(Cc2ccc3nsnc3c2)CC1,-0.79%
13,NC(=O)C1(N2CCCCC2)CCN(C(=S)Nc2ccc(Cl)cc2)CC1,-0.45%
14,S=c1[nH]nc(-c2cc(-c3ccsc3)n[nH]2)n1-c1ccccc1,-8.71%
15,Oc1ccc(/C=N/Nc2ccc(C(F)(F)F)cn2)cc1O,54.9% (active)
16,Cc1cnc(C(=O)OCC(=O)N2CCc3ccccc32)cn1,-19.3%
17,O=C1CC(c2cccc(Cl)c2)CC(O)=C1C=Nc1ccccc1 (stereo not drawn),-11.9%
18,CC1CCCCC1NC(=O)CN1CCC(O)(c2ccc3c(c2)OCO3)CC1 (stereo not drawn),3.89%
19,Cc1cc(C)c(NC(=O)c2oc3ccccc3c2COc2ccccc2)c(C)c1,-49.2%
20,CC(C)(C)NC(=O)Cn1c(SCC(=O)Nc2nccs2)nc2ccccc21,-9.44%
21,CCCCC(=O)Nc1cc(C)c2c(=O)oc3ccccc3c2n1,4.38%
22,COC(=O)c1sc(-c2ccc(C(C)(C)C)cc2)cc1NC(=O)/C=C/C(=O)O,51.4% (active)
23,CCN(CC)CC(=O)c1c[nH]c2ccc(OC)cc12,-5.01%
24,CCCCNC(=O)Nc1c(C)cc(SC#N)cc1C,-6.72%

row,Compound,activation
1,COCCCNC(=O)c1ccc(CNS(=O)(=O)c2ccc(NC(C)=O)cc2)cc1,36.8% (active)
2,CC(=O)N(CCCN(C)C)c1nc2ccc(C)cc2s1,-7.71%
3,OC(COCC1COc2ccccc2O1)CN1CCN(c2ccc(F)cc2)CC1 (stereo not drawn),74.5% (active)
4,COc1ccc(C(=O)C2CCCN(Cc3cccn3-c3ccccn3)C2)c(C)c1 (stereo not drawn),79.6% (active)
5,COc1ccc(C(=O)COC(=O)c2nn(C)c(=O)c3ccccc23)c(OC)c1,-10.6%
6,COC(=O)c1sc(C(F)(F)F)c(-c2ccccc2)c1S(=O)(=O)N(C)C,5.29%
7,Cc1cccc(C)c1Nc1c(-c2ccccc2O)nc2ncccn12,80.8% (active)
8,CC(CCc1ccccc1)NCC(O)c1cccc([N+](=O)[O-])c1 (stereo not drawn),107% (active)
9,CC(C)NC(=O)c1ccc(Sc2ccccc2)c([N+](=O)[O-])c1,4.46%
10,COc1ccc2[nH]c3ccc(OC)cc3c2c1,64.7% (active)
11,CCOC(=O)c1cnc2ccc(F)cc2c1Nc1ccc2c(c1)OCCO2,-7.89%
12,S=C(NCc1ccc2c(c1)OCO2)NCc1ccco1,-4.25%
13,O=C(CN1CCN(c2ccc(O)cc2)CC1)Nc1cc(S(=O)(=O)N2CCOCC2)ccc1Cl,-5.24%
14,O=c1[nH]oc(O)c1-c1ncc(C(F)(F)F)cc1Cl,7.56%
15,Nc1c(-c2cccc(Cl)c2)cnn1-c1cccc([N+](=O)[O-])c1,43.2%
16,COc1ccc(C2c3[nH]c4ccccc4c3CCN2CCCn2cccn2)cc1C (stereo not drawn),-23.6%
17,O=C(CCCN1C(=O)c2ccccc2C1=O)Oc1ccc(Cl)cc1,-9.31%
18,COCCCNC(=S)N1CCCC(c2nc3cc(C)c(C)cc3[nH]2)C1 (stereo not drawn),8.07%
19,CC1=C/C(=N\OS(=O)(=O)c2ccccc2)C=CC1=O,44.8% (active)
20,CN1C(=O)c2ccccc2C(C(=O)NCCCN2CCCC2)C1c1c[nH]c2ccccc12 (stereo not drawn),51.1% (active)
21,CC1=NNC(=O)C1CCC(=O)N/N=C\c1cccc(Cl)c1 (stereo not drawn),4.52%
22,Cc1ccc(NC(=O)CCOc2ccccc2)cc1S(=O)(=O)Nc1ccccc1Cl,21.9%
23,Cc1cc(C)c(NC(=O)C[N+](C)(C)CC(O)COc2cccc3ccccc23)c(C)c1 (stereo not drawn),86.4% (active)
24,O=C(Nc1ccc2c(c1)CCC2)c1cccc(S(=O)(=O)N2CCN(c3ccc(F)cc3)CC2)c1,24.4%

row,Compound,activation
1,CC1=C/C(=N\S(=O)(=O)c2ccccc2)C(C(C)C)=CC1=O,2.13%
2,Cc1cc(C)nc(NC(=O)Nc2ccccc2C(F)(F)F)n1,-11.5%
3,O=c1c(/C=N/O)coc2ccc(Cl)cc12,19.5%
4,CC(=O)N1CC[n+]2c(-c3ccc([N+](=O)[O-])cc3)csc21,13.5%
5,CC(O)CNCCOc1cccc(Oc2ccccc2)c1 (stereo not drawn),-10%
6,O=C(Nc1ccccc1C(F)(F)F)c1cc(-c2ccc(O)cc2)on1,42.6% (active)
7,CCC(C)Cn1c(O)cc2nn(-c3nc4ccccc4s3)c(=O)c-2c1C (stereo not drawn),13.9%
8,CCCCN1C(=S)NC[C@@H]1C(C)CC (stereo partly drawn),-11.4%
9,O=c1oc(-c2ccco2)nc2sc3c(c12)CCCCC3,9.25%
10,C/C(=N\NC(=O)NC1CCCCC1)c1ccc(OC(F)F)cc1OC(F)F,-17%
11,CCOc1ccc(C(=O)NC(=S)Nc2ccc(NC(=O)C(C)C)cc2)cc1[N+](=O)[O-],-12.8%
12,COc1ccc2[nH]c(=S)cc(C)c2c1,-18.7%
13,O=C(NCCCN1CCN(Cc2ccccc2)CC1)C1CCN(S(=O)(=O)N2CCCC2)CC1,-28.8%
14,CCOC(=O)CN(C(=O)COc1nc(-c2ccccc2)cc(C)c1C#N)c1ccc(F)cc1,-29.2%
15,Fc1ccc(-c2csc(-c3ccc(C4SCCS4)cc3)n2)cc1F,-5.29%
16,CCOC(=O)CCCNC(=O)COC(=O)/C=C/c1ccc2c(c1)OCO2,-7.21%
17,Cc1ccc(C)c(NC(=O)CSc2nc3c(oc4ccccc43)c(=O)n2-c2ccccc2)c1,-11.9%
18,Cc1noc(COc2ccccc2OCc2onc(C)c2Cl)c1Cl,-31.2%
19,CCOc1ccc(NC(=O)CCC(=O)N/N=C/c2ccc([N+](=O)[O-])s2)cc1,19.1%
20,CC(=O)c1ccc(NC(=O)Nc2ccc([N+](=O)[O-])cc2C)cc1,-8.87%
21,Cc1ccc(-c2ccc(/C=C(\C#N)C(N)=S)o2)c([N+](=O)[O-])c1,8.63%
22,O=C(c1cc(-c2ccc(O)cc2)on1)N1CCCc2ccccc21,-13.9%
23,CCOC(=O)C1CCN(C(=O)Nc2ccc(C)c(Cl)c2)CC1,2.62%
24,CC(C)OP(=O)(OC(C)C)C(Nc1ccccc1)c1cccc([N+](=O)[O-])c1 (stereo not drawn),6.2%

row,Compound,activation
1,O=C(O)/C=C/C(=O)Nc1ccc(F)cc1F,-9.35%
2,O=C(/C=C/c1ccc(OCc2c(F)cccc2Cl)cc1)N1CCOCC1,-15.1%
3,Cc1cc(C)cc(OCC(=O)NCc2cc(C)nc3ccccc23)c1,0.39%
4,C#CCOCCOCCOCCNc1nc(N2CCN(C(=O)[C@H](Cc3ccc(O)cc3)n3cc(C(N)CC(C)C)nn3)CC2)nc(N2CCN(C(=O)[C@H](CCC(=O)O)n3cc(C(N)[C@H](C)CC)nn3)CC2)n1 (stereo partly drawn),-15%
5,CSc1nc(-c2ccco2)nn1C(=O)CCc1ccccc1,-13.4%
6,COC(=O)c1ccc(COC(=O)c2cnccn2)cc1,-11.9%
7,Cc1ccc(C)c(Cn2cnc3c(oc4ccccc43)c2=O)c1,-12.5%
8,Cc1cc(Cl)ccc1NC(=S)NCCCN1CCCC1=O,3.39%
9,COc1cccc2cc(S(=O)(=O)c3ccc(C)cc3)/c(=N/NS(=O)(=O)c3ccc(C)cc3)oc12,2.71%
10,CC(=O)c1ccc(-c2nnc(CCC(=O)N(C)Cc3cnc4ccccn34)o2)s1,10.1%
11,CC(=O)Nc1ccc(OC(=O)COc2ccc(Br)cc2)cc1,-18.4%
12,CCCCNC(=O)C1CCC(CNS(=O)(=O)c2ccc(NC(C)=O)cc2)CC1 (stereo not drawn),-15.8%
13,Cc1ccc(NC(=S)N2CCCC(c3ccccc3)=N2)cc1,-12%
14,Cc1nccn1CC(=O)N/N=C/c1ccc(O)c(O)c1,2.53%
15,C#CCOCCOCCOCCNc1nc(N2CCN(C(=O)[C@H](CCCCN)n3cc([C@@H](N)C(C)CC)nn3)CC2)nc(N2CCN(C(=O)[C@H](Cc3ccc(O)cc3)n3cc([C@@H](N)C(C)CC)nn3)CC2)n1 (stereo partly drawn),111% (active)
16,Nc1nc(SCC(=O)NNc2c(Cl)cc(Cl)cc2Cl)n[nH]1,3.91%
17,Cc1c(CN2CCCCC2)c(O)n(CCO)c(=O)c1C#N,10.5%
18,Cc1nnsc1C(=O)N/N=C/c1ccccc1Cl,-6.23%
19,COCCn1nnnc1C(c1ccccc1Cl)N1CCN(c2ccccc2OC)CC1 (stereo not drawn),89.3% (active)
20,Cc1cc(-c2nnc(CCC(=O)NC(c3ccccc3)c3ccccc3)o2)no1,-1.1%
21,COc1ccc(C(=O)NCC(=O)N/N=C/c2ccc([N+](=O)[O-])s2)cc1OC,6.89%
